The record followed here is the supplement of paper PMC6555819.

In one assay the test system is RARg:RXRa (NR concentration 270 nM, RXRa partner concentration 90 nM). Nature of the assay: PBM binding z-score (relative to random genomic background probes); higher = stronger binding; sequences stand for … in GC…GCGATTGACAGCGTAGAATGAAGG
The procedure, abridged:
(§1)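 Random background probes are the reference for binding z-scores. These scores derive from regression-normalized fluorescence on custom Agilent 4×180K protein-binding microarrays incubated 1 h with ligand-free nuclear receptor dimers. Binding was detected with antibodies against each partner (one per run).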
Regarding CCGACGGGGGCAAAGGTTACCATACTCAGTACGA, the PBM binding z-score was found to be 6.4.
The sequence TGTCAAAGTTCAAAGGTGACGTAAGTATCCACAC came in with a PBM binding z-score of 6.99.
For TATACAGGGTCAAAGGCCAAAGTACGAATGTCGA, the PBM binding z-score was determined as 6.22.
As to AATACGGGGTCACTAGGCCAGAGTAGGTACGAAT, the PBM binding z-score came to 7.06.
Same read-out and setting: under ATATGTAGGTCAAGGGTCATTCAGGTTGGTTCGC stands 7.22; under ATATGTAGGTTAAAGGTCATTCAGGTTGGTTCGC, 6.81.
On the same count and under the same terms, to GATACGGGGTCAAGGCCAGAGTACGCGTATTGAT belongs 7.3.
On the same count and under the same terms, under GCTGCTAGTTCAACTGATGGTCAGCTAAAGCTCG stands 1.93; under GGAACGAGGTCAAAGTTGATAGCATCTGTCGACG, 6.64.
Sequence ACTTACGGGTCAACGAGGTCATAGCACGCGTATA registered a PBM binding z-score of 7.14.
Turning to CAAACCAGGTCAAAGGTCAAAGTCGAGCCAACCA, the PBM binding z-score was 8.97.

Another assay concerns RARg homodimer (NR concentration 270 nM). The description is as above. The gist of the method: as §1
On to TCTAGTAGGTCAAAGGTCACACACTCGAAATGCG, for which the PBM binding z-score came out at 7.76.
CGTCCAAGGTCACAGAGGTCAGTGAATGCCGAGT displayed a PBM binding z-score of 8.03.
On the same count and under the same terms, under CCGACGGGGGCAAAGGTTACCATACTCAGTACGA stands 4.09; under TGTCAAAGTTCAAAGGTGACGTAAGTATCCACAC, 6.27.
As for CAAAATAGGTCACGAAAGGTCAAAGTCGAATGAC, the PBM binding z-score was determined as 8.76.
Sequence CCGAGAAGGTTACGAGGGGGCATTCAGTGCGAAT displayed a PBM binding z-score of 3.13.
Consider TATACAGGGTCAAAGGCCAAAGTACGAATGTCGA, for which the PBM binding z-score came out at 5.3.
With AATACGGGGTCACTAGGCCAGAGTAGGTACGAAT, the PBM binding z-score was 6.82.
Consider AGAACGAGGTCACGCTGAGTTGATAGCAGAGTAG, for which the PBM binding z-score came out at 7.61.
Take GCTGCGAGGTCAACTGATGGTCAGCTAAAGCTCG: the PBM binding z-score was determined as 7.44.
On the same count and under the same terms, to ATATGTAGGTCAAGGGTCATTCAGGTTGGTTCGC belongs 6.02; to CCAACTAGGTCAAAGGACAGTGAAAGGCGACGTA, 4.53.
Sequence ATATGTAGGTTAAAGGTCATTCAGGTTGGTTCGC had a PBM binding z-score of 5.37.
In turn, GCTTAGGGGTCAAAGGTTATAGCATGAATAGAAT gave a PBM binding z-score of 7.06.
CAAACAAGGTCACGAAAGGTCAAAGTCGAATGAC: the PBM binding z-score is 9.5.
Still for that read-out and setting: under TGTCAAAGGTCAAAGGTAACGTAAGTATCCACAC stands 8.8; under CTATGTAGGTTAAGGGAGTCATTCAGTTTGAAAG, 0.44.
Sequence CGTCAAAGGTCAGCAGGTCAGTGAAAGCGACGTG displayed a PBM binding z-score of 8.73.
On the same count and under the same terms, to GCTTAAGGGTCAAAGGTTATAGCATGAATAGAAT belongs 7.11; to CAAACGAGGTCACGAAAGGTCAAAGTCGAATGAC, 9.89.
On the same count and under the same terms, to CAAAATAGGTCACAGAGGTCAAAGTCCGTGCGTA belongs 8.18.
Regarding AATACGGGGTCATCGTAGGCCAGAGTACGCACAG, the PBM binding z-score amounted to 7.15.
In the case of GATACGGGGTCAAGGCCAGAGTACGCGTATTGAT, the PBM binding z-score is 6.89.
Still for that read-out and setting: to GCTGCTAGTTCAACTGATGGTCAGCTAAAGCTCG belongs 1.07.
ATCGAAAGGTCATGAGGTGAGTATACAGAAAGGC: the PBM binding z-score stood at 8.01.
With TATACGGGGTCAAAGGCCAGAGTACGAATGTCGA, the PBM binding z-score was 6.78.
On the same count and under the same terms, to TGTCAAAGTTCAAAGGTTACGTAAGTATCCACAC belongs 6.76; to TAGCCTAGGTCATTCAGGGGCAAGTATAGAAAGC, 4.44; to CCTCGGAGGTCAACAGGAGGTCAGAGCTGCCAGA, 7.73.
The same measure, in the same setting: to AGTCAAAGGTCATCTAGGTAACGTAAGATATGCT belongs 7.77.
On the same count and under the same terms, to TAGCCGAGGTCATTCAGGGGCCAGTATAGAAAGC belongs 6; to CGTCAAAGTTCAACTAAGGTCACGTAAAGCACGC, 8.89.
With TCTAGTTGGTCAAAGGTCACGCACTCGAAATGCG, the PBM binding z-score was 7.23.
On the same count and under the same terms, to GGAACGAGGTCAAAGTTGATAGCATCTGTCGACG belongs 6.56; to CGTCAAAGGTCAAAGGTCAGTGAAGAGATGACGG, 9.73; to CAAACAAGGTCACAGAGGTCAAAGTCCGTGCGTA, 9.05.
In the case of ACTTACGGGTCAACGAGGTCATAGCACGCGTATA, the PBM binding z-score stood at 6.95.
CGTCCAAGGTCATAGGGGGTCAGTGAAGACAGAT: the PBM binding z-score was 7.83.
As for CAAACCAGGTCAAAGGTCAAAGTCGAGCCAACCA, the PBM binding z-score was 7.49.
In the case of TAGCCTAGTTCATGCGGGCCAGTATAGTGTCGGC, the PBM binding z-score turned out to be 0.586.

The next assay relates to RXRa DBDmut IVT, anti-RXR (DBD mutation: RXRa K156A/R161A, NR concentration 90 nM). The assay is described as above. The procedure, abridged:
as §1
Sequence TCTAGTAGGTCAAAGGTCACACACTCGAAATGCG yielded a PBM binding z-score of 2.77.
On the same count and under the same terms, under CGTCCAAGGTCACAGAGGTCAGTGAATGCCGAGT stands 3.92.
Still for that read-out and setting: under CCGACGGGGGCAAAGGTTACCATACTCAGTACGA stands 3.13; under TGTCAAAGTTCAAAGGTGACGTAAGTATCCACAC, 4.5; under CAAAATAGGTCACGAAAGGTCAAAGTCGAATGAC, 2.5.
The sequence CCGAGAAGGTTACGAGGGGGCATTCAGTGCGAAT came in with a PBM binding z-score of 1.65.
In turn, TATACAGGGTCAAAGGCCAAAGTACGAATGTCGA returned a PBM binding z-score of 3.
AATACGGGGTCACTAGGCCAGAGTAGGTACGAAT showed a PBM binding z-score of 4.12.
On the same count and under the same terms, to AGAACGAGGTCACGCTGAGTTGATAGCAGAGTAG belongs 4.36; to GCTGCGAGGTCAACTGATGGTCAGCTAAAGCTCG, 4.3.
The same measure, in the same setting: under ATATGTAGGTCAAGGGTCATTCAGGTTGGTTCGC stands 2.84; under CCAACTAGGTCAAAGGACAGTGAAAGGCGACGTA, 1.91.
As to ATATGTAGGTTAAAGGTCATTCAGGTTGGTTCGC, the PBM binding z-score was found to be 2.47.
Regarding GCTTAGGGGTCAAAGGTTATAGCATGAATAGAAT, the PBM binding z-score came to 4.82.
Same read-out and setting: to CAAACAAGGTCACGAAAGGTCAAAGTCGAATGAC belongs 4.12; to TGTCAAAGGTCAAAGGTAACGTAAGTATCCACAC, 3.15.
Regarding CTATGTAGGTTAAGGGAGTCATTCAGTTTGAAAG, the PBM binding z-score worked out at 0.0971.
The same measure, in the same setting: to CGTCAAAGGTCAGCAGGTCAGTGAAAGCGACGTG belongs 2.54; to GCTTAAGGGTCAAAGGTTATAGCATGAATAGAAT, 3.54.
The same measure, in the same setting: under CAAACGAGGTCACGAAAGGTCAAAGTCGAATGAC stands 4.62; under CAAAATAGGTCACAGAGGTCAAAGTCCGTGCGTA, 3.08.
As to AATACGGGGTCATCGTAGGCCAGAGTACGCACAG, the PBM binding z-score amounted to 4.86.
The same measure, in the same setting: to GATACGGGGTCAAGGCCAGAGTACGCGTATTGAT belongs 4.16; to GCTGCTAGTTCAACTGATGGTCAGCTAAAGCTCG, 1.97.
ATCGAAAGGTCATGAGGTGAGTATACAGAAAGGC registered a PBM binding z-score of 3.11.
The sequence TATACGGGGTCAAAGGCCAGAGTACGAATGTCGA gave a PBM binding z-score of 4.48.
The sequence TGTCAAAGTTCAAAGGTTACGTAAGTATCCACAC returned a PBM binding z-score of 4.3.
TAGCCTAGGTCATTCAGGGGCAAGTATAGAAAGC registered a PBM binding z-score of 2.38.
The sequence CCTCGGAGGTCAACAGGAGGTCAGAGCTGCCAGA yielded a PBM binding z-score of 3.36.
For AGTCAAAGGTCATCTAGGTAACGTAAGATATGCT, the PBM binding z-score was determined as 3.31.
Still for that read-out and setting: under TAGCCGAGGTCATTCAGGGGCCAGTATAGAAAGC stands 4.38.
Sequence CGTCAAAGTTCAACTAAGGTCACGTAAAGCACGC gave a PBM binding z-score of 4.75.
Same read-out and setting: under TCTAGTTGGTCAAAGGTCACGCACTCGAAATGCG stands 1.92; under GGAACGAGGTCAAAGTTGATAGCATCTGTCGACG, 4.67; under CGTCAAAGGTCAAAGGTCAGTGAAGAGATGACGG, 4.01.
The same measure, in the same setting: under CAAACAAGGTCACAGAGGTCAAAGTCCGTGCGTA stands 4.67; under ACTTACGGGTCAACGAGGTCATAGCACGCGTATA, 3.65; under CGTCCAAGGTCATAGGGGGTCAGTGAAGACAGAT, 4.45.
The same measure, in the same setting: under CAAACCAGGTCAAAGGTCAAAGTCGAGCCAACCA stands 3.71.
TAGCCTAGTTCATGCGGGCCAGTATAGTGTCGGC: the PBM binding z-score stood at 1.71.
